Assay results reported in PubChem BioAssay AID492956 (The Scripps Research Institute Molecular Screening Center, 2010).
“And” between values parts separate entries of the source, which are not always exact repeats. Identical values can stand only once. Among all 340,000 compounds or so, about 3,300 (0.97%) were called active. The full list was thinned out, with actives kept by preference. A number with no mark means an inactive call.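 How the source made its calls: active means inhibition above the mean over all tested compounds plus 3 SD (cut at about 30% in these data); inactive means the rest.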

The molecules below were run against Platelet-activating factor acetylhydrolase 2, cytoplasmic (Homo sapiens) (UniProt Q99487) (assay: inhibition of cytoplasmic PAF acetylhydrolase 2 – biochemical, fluorescence polarization, human, primary screen (AID 492956;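 further: inhibitors block probe labeling of enzyme so polarization drops; 0% = enzyme with DMSO and 100% = wells lacking PAFAH2 protein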)). Conditions: recombinant PAFAH2, FP-rhodamine activity probe, at 3.39 µM, stronger effect = higher value.
In the case of CCOc1ccc(OCC)c(NC(=O)C(NS(=O)(=O)c2ccc3c(c2)oc(=O)n3C)C(C)C)c1 (centres undefined), the inhibition is reported as -6.23%.
COc1ccc(C(=O)n2nc(-c3ccc(Cl)cc3)nc2N)cc1OC showed an inhibition of 3.15%.
For COc1ccc(S(=O)(=O)N2CCOCC2)cc1NC(=O)Cc1c(F)cccc1Cl, the inhibition was 43.5% (active).
In the case of Cc1ccc(OCC(=O)Nc2cccc3c2CCCC3)cc1C, the inhibition is reported as -17.9%.
For O=C(COC(=O)c1cccs1)NCc1cccs1, the inhibition was 44.2% (active).
COc1ccc(Cc2nc3ccc(C(=O)N4CCC(N(C)C)C4)cc3o2)cc1 (centres undefined) showed an inhibition of 1.02%.
With O=C1C=C(NS(=O)(=O)c2ccccc2)C(=O)c2ccccc21 the inhibition was 5.32%.
For COc1ccc(Cl)cc1C(=O)OCC(=O)NCc1cccs1, the inhibition was 1.83%.
With COC(=O)c1ccc(S(=O)(=O)N2CCc3ccccc3C2)cc1 the inhibition was -2.2%.
O=C(N/N=C/c1cc([N+](=O)[O-])ccc1O)/C(=C\c1cccs1)NC(=O)c1ccccc1 gave an inhibition of -3.54%.
CCN(C(=O)COC(=O)c1cc(NS(=O)(=O)c2ccc(Cl)c([N+](=O)[O-])c2)ccc1O)C1CCCCC1 showed an inhibition of 14.6%.
NS(=O)(=O)c1ccc(NC(=O)COC(=O)c2c3c(nc4ccccc24)/C(=C\c2ccc4c(c2)OCO4)CCC3)cc1 was tested, and the inhibition was -39.4%.
O=C(Nc1cccc2c1CCCC2)C1CCN(C(=O)NC2CCCCC2)CC1 showed an inhibition of -4.67%.
Work on FC(F)Oc1ccccc1C1CC(c2ccc(Br)s2)Nc2ncnn21 (centres undefined) yielded an inhibition of 4.45%.
With COC(=O)C1CCN(C(=O)c2ccc3oc(Cc4ccc(Cl)cc4)nc3c2)CC1 the inhibition was -2.24%.
CSc1ccc(-c2c(C#N)c(N)nc3c2c(C)nn3-c2ccccc2)cc1 was tested, and the inhibition was -18.9%.
Molecule CC(C)Cc1nnc(NC(=O)CCC(=O)Nc2ccc3cn[nH]c3c2)s1 has an inhibition of 1.65%.
Work on COc1cc(/C=C/C(=O)OCC(=O)c2ccccc2)cc(OC)c1OC yielded an inhibition of 18%.
COCCCn1c(Cc2csc(Nc3cccc(Cl)c3)n2)nnc1SCC(=O)OC1CCCCC1 showed an inhibition of 0.44%.
Cc1cccc(C(=O)Nc2ccc(C(=O)N/N=C/c3cccc(C)n3)cc2)c1 was tested, and the inhibition was -6.77%.
Cc1ccc(C)c(N2CCN(C(=O)CCc3nc4ccccc4[nH]3)CC2)c1 gave an inhibition of 2.85%.
With O=c1oc(-c2ccccc2NS(=O)(=O)c2ccc(Cl)cc2)nc2ccccc12 the inhibition was 82.1% (active).
Work on O=C(COC(=O)c1ccc(Cl)nc1)NCc1ccc2c(c1)OCO2 yielded an inhibition of 5.61%.
CN1C(=O)/C(=C/C=C2\SCCN2C)OC1=S showed an inhibition of -4.81%.
COc1cc2c(C(=O)N3CCN(C)CC3)c(CSc3ccccc3)n(C)c2cc1Br was tested, and the inhibition was -5.01%.
CC(=O)c1c(C)[nH]c(C(=O)OCC(=O)Nc2c(C)cccc2C)c1C was tested, and the inhibition was 4.64%.
CCOC(=O)CCCN1CC(O)=C(c2nc3ccccc3s2)C1=N was tested, and the inhibition was 34.8% (active).
With Clc1ccc(C2[C@H]3CN(CC4CCCCC4)[C@H](c4ccccc4)C34CC2(c2cccnc2)C4)cn1 (some centres undefined) the inhibition was -11.3%.
COc1ccc([N+](=O)[O-])cc1NC(=O)COC(=O)/C=C/c1ccco1 gave an inhibition of 14.1%.
COc1ccc(C2=NN(c3nc4ccccc4s3)C(=O)C2)cc1 was tested, and the inhibition was 48.2% (active).
COC(=O)c1ccccc1NC(=O)C1(S(=O)(=O)c2ccc(Cl)cc2)CC1 was tested, and the inhibition was 4.24%.
In the case of C=CCOCCN(C)C1=NS(=O)(=O)c2ccccc21, the inhibition is reported as -9.33%.
Work on Clc1ccc(CSc2nnc3c(n2)[nH]c2ccccc23)cc1 yielded an inhibition of -12.8%.
In the case of c1ccc(CCC2=NCCn3cccc32)cc1, the inhibition is reported as -3.37% and -2.16%.
Molecule COc1ccc(S(=O)(=O)N2CCCCCC2)cc1NC(=O)Cc1ccc(OC)c(OC)c1 has an inhibition of 14.1%.
Work on CCOc1ccc(S(=O)(=O)N2CCC(C(=O)NCC(=O)Nc3cccc(Cl)c3C)CC2)cc1 yielded an inhibition of 8.28%.
In the case of Cc1noc(C)c1C(=O)NC(C)c1ccc2c(c1)OCO2 (centres undefined), the inhibition is reported as -1.75%.
C/C=N/NC(=O)CCCC(=O)N/N=C/C gave an inhibition of -3.09%.
Molecule COC(=O)CNc1nc(Cl)nc(N2CCC(C)CC2)n1 has an inhibition of -3.76%.
With FC(F)(F)c1nc(-c2ccccc2)ncc1-c1nnnn1-c1ccccc1 the inhibition was 10.3%.
With O=C(CN(Cc1ccccc1)C(=O)c1ccc2c(c1)OCCO2)NCc1ccc2c(c1)OCO2 the inhibition was 1.54%.
C=CCOc1ccc(/C=C/C(=O)OCC(=O)NC(C)c2ccc(F)cc2)cc1 (centres undefined) was tested, and the inhibition was 33.1% (active).
O=C(COC(=O)c1cc2c(s1)CCCC2)NCc1ccccc1Cl was tested, and the inhibition was 67% (active).
With CCCCNC(=O)OC(C)CNC(=O)OC (centres undefined) the inhibition was -6.1%.
With Cc1ccc(Cc2nnc(SCC(=O)Nc3ccccc3C)[nH]c2=O)cc1 the inhibition was 6.57%.
In the case of CC(CO)NCC12CC3CC(CC(C3)C1)C2 (centres undefined), the inhibition is reported as -2.32%.
Molecule CC(=O)Nc1cccc(C(=O)OCC(=O)c2ccc3c(c2)OCO3)c1 has an inhibition of -2.44%.
N[C@@H](Cc1ccccc1)C(=O)N1CCC(C(=O)NCC(=O)Nc2ccc(F)cc2)CC1 was tested, and the inhibition was -5.9%.
For COC(=O)c1cc(NC(=O)Cc2ccccc2[N+](=O)[O-])ccc1Cl, the inhibition was 0.54%.
CNC(=O)C1CC(=O)N(Cc2ccc3c(c2)OCO3)C(=Nc2ccc(F)cc2)S1 (centres undefined) was tested, and the inhibition was 0.97%.
CC(NC(=O)CN1CCN(Cc2ccc(Cl)cc2)C1=O)c1ccc2c(c1)OCCO2 (centres undefined) was tested, and the inhibition was 1.47%.
With CC1=NNC(=O)C1Cc1c(Cl)cccc1Cl (centres undefined) the inhibition was 5.21%.
Work on O=C(O)c1ccc(NN=CC2=C(N3CCOCC3)/C(=C/c3ccccc3)CC2)cc1 yielded an inhibition of 1.44%.
Molecule COc1cc(C(C)=O)ccc1OC(=O)CN1C(=O)c2ccccc2C1=O has an inhibition of 1.95%.
With Cc1ccc(/C=C/C(=O)OCC(=O)Nc2cccnc2Cl)cc1 the inhibition was 30.3% (active).
CCN(CC(=O)NCc1ccc(Cl)cc1)C(=O)c1c(C)noc1C gave an inhibition of -0.36%.
COc1ccc(OC)c(/C=N/NC(=O)c2ccc[n+](CC(=O)c3ccccc3)c2)c1 was tested, and the inhibition was -2.42%.
O=C1NCC(c2ccccc2)(c2ccccc2)C(=O)N1 was tested, and the inhibition was -5.72%.
In the case of COc1ccc(NC(=O)ON=C2c3ccccc3-c3ccccc32)cc1, the inhibition is reported as -4.24%.
With O=C(COC(=O)c1ccccc1SCC(=O)N1CCCC1)Nc1ccccc1OC(F)F the inhibition was 49.4% (active).
Molecule COc1cccc(N(C(=O)c2snc(C(N)=O)c2N)C(C(=O)NCC2CCCO2)c2c[nH]c3ccccc23)c1 (centres undefined) has an inhibition of -0.32%.
For O=[N+]([O-])c1cccc(/C([O-])=C(/C(=S)Nc2ccccc2F)[n+]2ccccc2)c1, the inhibition was -4.94%.
Molecule O=C(OCC(=O)N1CCCCCC1)c1ccc(Br)c(S(=O)(=O)N2CCOCC2)c1 has an inhibition of 8.68%.
In the case of Nc1nc(Br)c2ccccc2c1-c1ccc(F)cc1, the inhibition is reported as 0.32%.
Work on NC(=O)COC(=O)c1cc(S(=O)(=O)N2CCN(c3ccccc3)CC2)ccc1Cl yielded an inhibition of 5.41%.
Cc1csc(NC(=O)CSc2ccc(-c3ccc(F)cc3)nn2)n1 showed an inhibition of 1.11%.
For COc1cccc(C(=O)n2ccc(-c3cccs3)n2)c1, the inhibition was 31.8% (active).
COc1ccc(CCNC(=O)COC(=O)C2CCCCC2)cc1 showed an inhibition of 7.99%.
COCCNC(=O)CN1C(=O)CSc2ncccc21 gave an inhibition of 3.18%.
CC(NC(=O)COC(=O)c1ccc2c(c1)OCO2)c1ccccc1 (centres undefined) was tested, and the inhibition was 55% (active).
With O=C(CCC(=O)c1cccs1)NC1CCCCCC1 the inhibition was 8.2%.
CC1CC1C(=O)OCC(=O)Nc1cccc(F)c1 (centres undefined) was tested, and the inhibition was 78.9% (active).
In the case of CCOC(=O)c1c(C)[nH]c2c1-c1ccccc1C(=O)C2=O, the inhibition is reported as 53.9% (active).
Work on COc1ccccc1CNC(=O)COc1ccc(C)nc1[N+](=O)[O-] yielded an inhibition of 4.79%.
Work on Cn1c(Cn2nnc3ccccc32)nnc1SCC(=O)c1ccccc1F yielded an inhibition of -0.21%.
In the case of CCN(CC)c1ccc(NC(=O)CN2C(=O)NC3(CCc4ccccc43)C2=O)cc1 (centres undefined), the inhibition is reported as -0.31%.
Molecule COC(=O)c1cc(OCC(=O)NC2CCCc3ccccc32)cc(C(=O)OC)c1 (centres undefined) has an inhibition of 0.45%.
In the case of Cc1c(Cl)cnc(NC(=O)COC(=O)C2CCCC2)c1Cl, the inhibition is reported as 37.6% (active).
CCCCCC(=O)N1CCN(S(=O)(=O)c2ccc3c(c2)OCCCO3)CC1 showed an inhibition of 6.58%.
